Assay outcomes (PubChem)
KB-3-1 cytotox: qHTS assay for MDR1-selective chemotherapeutics: Primary screen using the parental adenocarcinoma cell KB-3-1; KB-3-1 viability, CellTiter-Glo ATP luminescence, 72 h; Potency, µM (doses to about 46.1 µM), actives largely listed as cytotoxic; 1.4% of 400,000 active; further: nearly all actives have a fitted effect of over 60% in size
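Multi-concentration cytotoxicity screen in KB-3-1 cells grown in DMEM lacking phenol red with 10% FBS. After 72 h at 37 °C with compound, ATP-dependent luminescence was recorded.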
HT1080 IDH1KD tx: qHTS for induction of synthetic lethality in tumor cells producing 2HG: qHTS for the HT-1080-IDH1KD cell line | HT-1080 IDH1 knockdown viability, ATP luminescence, 48 h | Potency, µM (doses to about 46.1 µM), without a hit: at the highest dose activity, negative = toxicity, most hits filed as cytotoxic | 2% of 360,000 active | AID 686971, 2013;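 further: 0% = DMSO wells and -100% = cell-free medium wells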
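In this qHTS, HT-1080 cells depleted of IDH1 are exposed for 48 h at 37 °C to compound titrations. Toxicity is scored from CellTiter-Glo luminescence, with DMSO as full viability and medium alone as none.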
KB-V1 MDR tox: qHTS assay for MDR1-selective chemotherapeutics: Primary screen using the drug-selected MDR subline cells KB-V1 | AID 1347076, 2019 | Potency, µM (doses to about 46.1 µM), most hits filed as cytotoxic | KB-V1 MDR cells viability, CellTiter-Glo, 72 h | 3.4% of 400,000 active; further: nearly all actives have a fitted effect of over 60% in size
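Readout: CellTiter-Glo luminescence, 10 min after addition. Cells: KB-V1 MDR subline, 72 h at 37 degrees C with compound. Analysis: corrected, normalized data fitted to concentration-effect curves.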
DT40 TDP1 CPT: qHTS for Inhibitors of human tyrosyl-DNA phosphodiesterase 1 (TDP1): qHTS in cells in presence of CPT | chicken DT40 Tdp1-/-;hTDP1 cells + 20 nM CPT, ATP luminescence, 48 h | Potency, µM (highest dose often 46.2 µM), for inactives: at the highest dose activity change, negative = growth inhibition, actives largely listed as inhibitors | 12% of 420,000 active | AID 686979, 2013; further: nearly all actives have a fitted effect of over 55% in size
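Chicken DT40 Tdp1-/- cells complemented with human TDP1, 400 cells/well, exposed to compounds plus 20 nM camptothecin for at least 48 h at 37 C; viability read as ATP content by CellTiter-Glo luminescence.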
HT1080-NT tox: qHTS for induction of synthetic lethality in tumor cells producing 2HG: qHTS for the HT-1080-NT fibrosarcoma cell line; 1.6% of 360,000 active; Potency, µM (titrated, usually from 46.1 µM), for the others: top-dose activity, negative = less viability, usual class: cytotoxic; AID 686970, 2013; HT-1080-NT fibrosarcoma viability, CellTiter-Glo ATP luminescence, 48 h;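 further: NT is the 2HG producing partner of a matched IDH1 knockdown line; 0% = DMSO-treated cells and -100% = media-only wells without cells; nearly all actives have a fitted effect of over 55% in size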
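Read-out is CellTiter-Glo luminescence after 10 minutes at room temperature, following 48 hours' compound treatment of HT-1080-NT cells (750 cells/well, RPMI, 5% FBS, 37 degrees C).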
TDP1 cell noCPT: qHTS for Inhibitors of human tyrosyl-DNA phosphodiesterase 1 (TDP1): qHTS in cells in absence of CPT | DT40 Tdp1-/- hTDP1 cells, no CPT, ATP luminescence, 48 h | Potency, µM (doses to about 46.2 µM), without a hit: top-dose activity change, negative = growth inhibition, most hits filed as inhibitors | 15% of 420,000 active | AID 686978, 2013; further: nearly all actives have a fitted effect of over 55% in size
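Compound effects on proliferation are scored in DT40 Tdp1-/-;hTDP1 cells in the absence of CPT. ATP levels (CellTiter-Glo luminescence) are recorded after a ≥48 hr, 37 °C incubation.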
Active calls of the source: *; i = inactive; ? = inconclusive; nt = no result given; ! = repeats disagree; [ ] = remark or other dose. Rows were chosen to be rich in hits. Some 19% of all compounds tested hit in one or more screens of this group. The call rests on the fitted dose curve; in most records, active means well fitted curve in the direction sought with a large enough effect; inconclusive means small, poorly fitted or top-dose-only effect, or another doubt; inactive means no such curve, though single readings can be large; an effect the other way counts as inactive or inconclusive. Unless noted, on the % scale 0 is the no-effect control and ±100 the full control effect; potency means the concentration at half of the fitted maximal effect.

SMILES	KB-3-1 cytotox	HT1080 IDH1KD tx	KB-V1 MDR tox	DT40 TDP1 CPT	HT1080-NT tox	TDP1 cell noCPT
O=C(NC(=S)Nc1ccc2ncccc2c1)c1ccccc1	?	-13%	i	2%	0%	?
CCOCCCNc1ncnc2c1[nH]c1ccccc12	?	-16%	?	10µM*	-6%	16µM*
O=C(Cc1ccc2c(c1)OCCO2)N/N=C/c1ccco1	i	0%	i	2%	4%	-9%
CC(=O)Nc1cc(-c2ccccc2)cn2c(-c3cccc(C(C)=O)c3)cnc12	i	?	i	15µM*	-14%	10µM*
Cc1ccc2nc(-c3cccc(Cl)c3)c(Cc3cccc(F)c3)n2c1	i	4%	?	?	17%	?
Cc1ccc(S(=O)(=O)NCC(c2ccc(N(C)C)cc2)N2CCc3ccccc32)cc1C (configuration not stated)	i	nt	i	?	nt	23µM*
CN(C)c1ccc(-c2cc(-n3ccnc3)ncn2)cc1	nt	nt	nt	-5%	nt	?
CC(=O)Nc1cc(-c2cccc(NS(C)(=O)=O)c2)cn2c(-c3cccc(C(C)=O)c3)cnc12	i	?	i	16µM*	?	18µM*
COC(=O)C[C@H]1N(S(=O)(=O)c2ccc(C)cc2)C(C(C)C)CC1(C(=O)OC)C(=O)OC (some centres not stated)	i	6%	?	?	-1%	?
C=CCn1c(=O)c(C(=O)Nc2cccnc2)c(O)c2ccccc21	i	0%	?	?	9%	?
C(#Cc1ccccc1)C[N+]1(CC#Cc2ccccc2)CCCCC1	18µM*	?	i	1.8µM*	?	1.5µM*
Cc1ccc(-c2cc(C(=O)N3CCN(C(=O)c4ccco4)CC3)[nH]n2)cc1C	i	1%	i	?	-2%	-26%
CCC(=O)N1CCc2cc(S(=O)(=O)N(C)c3ccc(OC)cc3OC)ccc21	i	13%	i	?	17%	?
Cc1cc(C)c2cc(C#N)c(NCCNC(=S)NCCCN3CCOCC3)nc2c1	i	0%	i	?	-1%	?
CCc1ccc(CN(C(=O)Nc2cccc(Cl)c2)c2ccccn2)cc1	i	nt	i	18µM*	nt	?
Cc1nc(C)c(-c2ccc(SCC(=O)Nc3ccc(Br)cc3)nn2)s1	nt	nt	nt	21µM*	nt	?
COc1ccc(-c2cnc(SCC(=O)Nc3ccc4c(c3)OCO4)n2Cc2ccco2)cc1	i	-21%	i	18µM*	?	18µM*
CN1CCN(c2ccc(-c3cc(NC=O)c4ncc(-c5ccc(F)cc5)n4c3)cc2)CC1	?	?	i	15µM*	?	?
CC(C)CCC(CCNCc1ccccn1)c1ccc(Cl)cc1 (configuration not stated)	?	?	10µM*	-89%	?	15µM*
C=CCn1c(-c2cccnc2Cl)nc2ccccc21	i	3%	i	1%	4%	5%
CC(=O)c1cccc(NC(=O)CN(c2cc(C)cc(C)c2)S(=O)(=O)c2c(C)noc2C)c1	i	nt	i	16µM*	nt	18µM*
Cc1ccc(CNC(=O)C2CCCCN2S(=O)(=O)c2ccc(F)cc2)cc1 (configuration not stated)	i	nt	?	13µM*	nt	26µM*
CCOc1ccc(-n2c(SCC(=O)Nc3cccc(Cl)c3)nc3c(oc4ccccc43)c2=O)cc1	i	nt	i	8%	nt	17%
COc1ccc(CNC(=O)CN2C(=O)COc3ccccc32)c(OC)c1	nt	nt	nt	-4%	nt	-24%
CC1CCN(C(=O)c2ccc(Br)c(S(=O)(=O)N3CCOCC3)c2)CC1	i	0%	i	-4%	5%	?
SMILES	KB-3-1 cytotox	HT1080 IDH1KD tx	KB-V1 MDR tox	DT40 TDP1 CPT	HT1080-NT tox	TDP1 cell noCPT
Cc1ccccc1NC(=O)C1Cc2ccccc2CN1C(=O)OCc1ccccc1 (configuration not stated)	?	-2%	?	?	-2%	21µM*
Nc1cc(S(=O)(=O)N2CCCCC2)ccc1N1CCOCC1	i	-2%	i	-27%	-2%	?
C/C=C(\C)C(=O)NCCN1C2=NC[C@H](C)N2C[C@@H]1Cc1ccc(OC)cc1	i	11%	i	-20%	9%	-1%
COCCNc1nc(NCc2ccccc2)nc2ccsc12	i	0%	?	21µM*	-29%	9.2µM*
Cc1ccc(CNC(=O)Cn2cc(S(=O)(=O)Cc3ccccc3Cl)c3ccccc32)cc1	i	nt	i	18µM*	nt	15µM*
COc1cccc(NC(=O)CN(C)C(=O)c2ccc(OCc3ccccc3)c(OC)c2)c1	i	1%	?	3%	-3%	-4%
CCCCNC(=S)NNC(=O)c1csc(C)c1C	i	0%	i	?	1%	?
CCc1ccccc1NC(=O)Cn1c(=O)n(Cc2ccco2)c(=O)c2ccccc21	i	nt	i	-28%	nt	-22%
COCCn1c(N)c(N(Cc2ccccc2)C(=O)c2ccc(N3CCCC3=O)cc2)c(=O)[nH]c1=O	i	1%	i	-11%	0%	30%
O=C(C1CC1)N1CCc2cc(S(=O)(=O)NCC3COc4ccccc4O3)ccc21 (configuration not stated)	i	-19%	?	?	-12%	15µM*
Cc1cccc(N2CCN(S(=O)(=O)c3ccc4c(c3)CCCN4C(=O)C3CCC3)CC2)c1C	i	-8%	i	?	-8%	16µM*
O=[N+]([O-])c1ccc(/C=C/c2ccc3ccccc3n2)cc1	i	4%	i	?	2%	?
